{"source": "PubChem BioAssay (NCI)", "note": "Compounds without any hit were thinned out: in the full panel of roughly 83,000, 20% have a hit.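 Single-concentration screen, 48 h exposure, 96-well plates. Endpoint: percent growth. Below 10 = active.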 Values without a mark were called inactive.", "data": [{"tested_on": "HL-60(TB) leukemia", "assay": "NCI-60 one-dose screen, 48 h (100 = growth as untreated, 0 = no growth, -100 = all killed)", "conditions": "10 µM unless noted", "units": {"growth": "%"}, "values": [{"smiles": "O=S(=O)(c1nc(-c2ccc(Br)cc2)oc1-c1ccc(Cl)cc1)N1CCCC(O)C1", "note": "(stereo unspecified)", "growth": 31.4}, {"smiles": "COC1=C[C@@]23CCC(=O)N2CCc2cc4c(cc2[C@H]3[C@H]1OC(=O)C(C)(C)O)OCO4", "growth": 87}, {"smiles": "COc1cc(NC(=O)C(C)C)ccc1C(=O)NC(=S)Nc1ccc(S(N)(=O)=O)cc1", "growth": 92.5}, {"smiles": "Nc1nnc(-c2c[nH]c3ncc(Br)cc23)c(-c2c[nH]c3ccc(Br)cc23)n1", "growth": 11.2}, {"smiles": "C/C(=C\\CSc1ccccc1C(=O)O)CCCC(C)CCCC(C)CCCC(C)C", "note": "(stereo unspecified)", "growth": 41.2}, {"smiles": "COc1cc(C2CC(c3ccc(S(=O)(=O)NCCNc4nc(Nc5ccc(F)cc5)nc(N(C)C)n4)cc3)=Nc3c(N)nc(N)nc3N2)cc(OC)c1OC", "note": "(stereo unspecified)", "growth": 80.3}]}]}
